Results filed as inconclusive are left out. Where a call stands in place of a potency, no number is given. Unmarked numbers belong to inactive results. The source made the active and inactive calls. The call rests on the fitted dose curve; in most records, active means well fitted cell-killing curve with a large enough effect in the repeat runs; inconclusive means weak or mixed curves, or effect the other way; inactive means flat fitted curve, though single readings scatter.

In PubChem BioAssay (Tox21) one finds Potency and viability change, negative = cytotoxic data, which are given here for 40 compounds.
Potency means the concentration at half of the fitted maximal effect.

The nature of this experiment: qHTS assay to identify small molecule agonists of the constitutive androstane receptor (CAR) signaling pathway - cell viability counter screen (AID 1224836). Further: nearly all actives have a fitted effect of over 45% in size. As to conditions: HepG2-CYP2B6-hCAR viability, CellTiter-Fluor, 23 h, PK11195 added to every well; series mostly up to 92.4 µM. The text has this:
U.S. Tox21 Program National Center for Advancing Translational Sciences [NCATS] NIH Chemical Genomics Center [NCGC] U.S. Environmental Protection Agency [EPA] National Institutes of Environmental Health Sciences [NIEHS] National Toxicology Program [NTP] U.S. Food and Drug Administration [FDA] Tox21 Assay Overview: The constitutive androstane receptor (CAR) is a nuclear receptor which regulates multiple drug metabolizing enzymes (DMEs) and transporters. Activating CAR will generally increase the transcription and subsequent translation of CYP2B6 and CYP3A4. These two DMEs represent about 50% of the drug metabolizing potential in the body. […] Recently, there have also been studies performed indicating CARs role in energy metabolism and cancer therapy. Therefore, inducing CARs activity could have a potential effect on diabetes and cancer. Identifying environmental toxins and compounds which modulate CAR, through the use of the Tox21 10K compound collection, will be an important step in determining the toxicity and potential therapeutic effects these factors will have on the human body. To differentiate true CAR agonists from cytotoxic substances, the assay is multiplexed with a cell viability assay.
Tox21 Assay Protocol Summary: A double-stable (hCAR and CYP2B6-2.2kb) transfected cell line, derived from human hepatoma (HepG2) cells, was utilized for the duration of the quantitative high-throughput screens. The HepG2-CYP2B6-hCAR cells were dispensed at 2500 cells/4 uL/well in 1536-well white solid bottom plates using a Multidrop Combi. After the assay plates were incubated at 37 C/5% CO2 for 4 hrs, 23 nL of compounds at 15 concentrations (from 5-48 columns) or positive control (from 1 to 4 columns) were transferred to the assay plates using a Pintool station. One uL of PK11195 (final concentration = 0.75 uM) was added, using a Flying Reagent Dispenser, inside each well. After a 23 hr incubation period at 37 C/5% CO2, 1 uL of CellTiter-Fluor reagent was added into each well of the assay plates using a Flying Reagent Dispenser. The fluorescence intensity in the plates was then measured using a ViewLux plate reader.
In general terms: In qHTS, concentration-response curves come from the screen itself.
As for `Brc1ccc(Oc2ccccc2)cc1`, the Potency result is “inactive”.
As to `CC1(C)[C@H](C=C(Cl)Cl)[C@@H]1C(=O)O[C@@H](C#N)c1cccc(Oc2ccccc2)c1`, the Potency entry is “inactive”.
On to `O=NN1CCCCCC1`, for which the Potency result is “inactive”.
On the same count and under the same terms, the entry for `CCCC(=O)Cl` is “inactive”; for `CN(N=O)c1ccc([N+](=O)[O-])cc1` it is “inactive”; for `C[C@H]1CNCCc2ccc(Cl)cc21` it is “inactive”.
On the same count and under the same terms, as for `C=CC(=O)NCNC(=O)C=C`, the entry is “inactive”; as for `C#CCOC(C(=O)OCCN(C)C)(c1ccccc1)c1ccccc1`, “inactive”.
The same measure, in the same setting: the entry for `COP(=S)(OC)Oc1cc(Cl)c(I)cc1Cl` is “inactive”; for `O=[Se]=O` it is 21.5 µM (active); for `Cc1ccccc1CCl` it is “inactive”.
As for `O=S1OC[C@@H]2[C@H](CO1)[C@]1(Cl)C(Cl)=C(Cl)[C@@]2(Cl)C1(Cl)Cl` (stereo not given in full), the Potency result was “inactive”.
As for `CC(=O)c1cc2c(cc1C)C(C)(C)C(C)CC2(C)C` (stereo not given), the Potency entry is “inactive”.
Still for that read-out and setting: the entry for `CCC(COC(=O)c1cc(OC)c(OC)c(OC)c1)(c1ccccc1)N(C)C` (stereo not given) is “inactive”; for `COC(N)=O` it is “inactive”; for `O=S1(=O)OC(c2cc(Br)c(O)c(Br)c2)(c2cc(Br)c(O)c(Br)c2)c2ccccc21` it is 25 µM (active).
On the same count and under the same terms, the entry for `BrCC(Br)C1CCC(Br)C(Br)C1` (stereo not given) is “inactive”.
On the same count and under the same terms, as for `IC(I)=C(I)I`, the figure is 30.6 µM (active); as for `CC(C)(CCl)C(=O)Cl`, “inactive”; as for `CCBr`, “inactive”.
With `Cc1c(F)c(F)c(COC(=O)C2C(/C=C(\Cl)C(F)(F)F)C2(C)C)c(F)c1F` (stereo not given), the Potency entry is “inactive”.
Still for that read-out and setting: the entry for `C=COC(C)=O` is “inactive”.
For `NCC(CC(=O)O)c1ccc(Cl)cc1` (stereo not given), the viability change, negative = cytotoxic was 7.94% [at 0.349 µM].
In the case of `COc1ccc(-c2ccccc2)cc1NNC(=O)OC(C)C`, the Potency entry is “inactive”.
Regarding `CO[C@@H]1[C@H](OC(=O)NC(=O)CCl)CC[C@]2(CO2)[C@H]1[C@@]1(C)O[C@@H]1CC=C(C)C`, the viability change, negative = cytotoxic was -5.35% [at 19 µM].
For `CCC(Cl)CCl` (stereo not given), the Potency entry was “inactive”.
The same measure, in the same setting: as for `Clc1cc(C(Cl)(Cl)Cl)cnc1Cl`, the figure is 43.3 µM (active).
The same measure, in the same setting: as for `N#Cc1ccc(Cl)cc1`, the entry is “inactive”; as for `CC(C)(C)c1cc([N+](=O)[O-])cc([N+](=O)[O-])c1O`, 13.6 µM (active).
On the same count and under the same terms, the entry for `COP(=S)(Oc1cc(Cl)c(Br)cc1Cl)c1ccccc1` (stereo not given) is “inactive”; for `O=C(N[C@H](c1ccccc1)[C@@H]1CN2CCC1CC2)c1c(Cl)ccc(C(F)(F)F)c1Cl` it is 98.4 µM (active); for `ClCc1cccc(Cl)c1` it is “inactive”.
Consider `Cc1cc(=O)[nH]o1`, for which the Potency entry is “inactive”.
Still for that read-out and setting: as for `O=C(NC(=O)c1c(F)cccc1F)Nc1ccc(OC(F)(F)C(F)OC(F)(F)F)c(Cl)c1` (stereo not given), the entry is “inactive”; as for `CCCCCC[N+](=O)[O-]`, “inactive”.
Same read-out and setting: the entry for `CCCN(CCCl)c1c([N+](=O)[O-])cc(C(F)(F)F)cc1[N+](=O)[O-]` is “inactive”.
Same read-out and setting: the entry for `O=S(=O)(Cl)c1ccccc1` is “inactive”; for `Nc1ccc(N=Nc2ccc(-c3ccc(N=Nc4c(S(=O)(=O)O)cc5cc(S(=O)(=O)O)c(N=Nc6ccccc6)c(O)c5c4N)cc3)cc2)c(N)c1` it is “inactive”.
For the compound `CN1[C@@H]2CC[C@H]1CC(OC(=O)c1cc(Cl)cc(Cl)c1)C2` (stereo not given in full), the Potency result was “inactive”.
For the compound `Clc1cc(Cl)c(Cl)c(Cl)c1`, the Potency entry was “inactive”.
